Screening data: PubChem, several laboratories
The list is not random: actives were taken first. Their share in the collection is about 1.1%.
HSV replic up = increases HSV replication in cells | HSV replication augmentation in cells, fold increase | maximum fold increase | actives 0.005% (n = 220,000) | AID 1956; in the data active means maximum fold increase above about 1.5; inconclusive means no clear call, values can overlap the other calls; tested in PC3 cells
INS promoter inh = TRM-6 insulin promoter activity inhibition; inhibition, % at 2 µM; AID 1273; TRM-6 cells (human fetal islet line), insulin promoter-eGFP reporter, imaging; reporter expression induced with tamoxifen; actives 0.9% (n = 130,000);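 active means inhibition above the mean plus 3 SD, with well images judged a real hit on visual review, cut at about 60% in these data, passing the limit was not always enough; inconclusive means inhibition over the cutoff but images rejected on review; inactive means inhibition not above the cutoff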
Efa HMGR inh = E. faecalis class II HMG-CoA reductase inhibition | inhibition, % at 10 µM | actives 0.41% (n = 190,000) | purified E. faecalis HMGR, NADPH absorbance 340 nm kinetic;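 active means inhibition above a set limit, the median over all tested compounds plus 3 SD, cut at about 9.5% in these data; inconclusive means no clear call, values can overlap the other calls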;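 further: enzyme runs in reverse so mevalonate oxidation gives rising NADPH absorbance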
Ins promoter up = MIN6 insulin promoter up-regulation. MIN6 insulin promoter-GFP reporter, high-content imaging; active compounds read high. z-score at 5 µM. actives 0.3% (n = 190,000). AID 1625;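 active means z-score above 3 at 5 µM with at least 500 cells counted in the well; inconclusive means wells under 500 cells, flagged as cytotoxic or low count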
Hits are given with their value; . = inactive; ? = inconclusive; / = not tested or not shown.

SMILES	HSV replic up	INS promoter inh	Efa HMGR inh	Ins promoter up
Cc1ccc(C(=O)NC2(C(Cl)Cl)N=C(c3ccccc3)N=C2N)cc1 (centres undefined)	.	.	9.7	.
CNC(=S)N/N=C/c1c(C)nn(-c2ccccc2)c1Cl	.	.	.	.
CCOC(=O)c1ccc(NC(=O)COc2ccc(S(=O)(=O)NC(C)CC)cc2)cc1 (centres undefined)	.	.	.	3.08
COc1ccc(-c2csc(NC(=O)/C(N=Nc3ccccc3)=C(\C)O)n2)cc1	.	.	.	.
CCCNC(=O)Cn1sc2nc(C)cc(C)c2c1=O	.	/	/	/
CCOc1cc(C(=O)NC2=NCCS2)cc(OCC)c1OCC	.	.	.	.
Cc1cc(C)nc(NS(=O)(=O)c2ccc(N/C=C/C(=O)c3ccc(Cl)c(Cl)c3)cc2)n1	.	.	.	.
CCS(=O)(=O)CCSc1nc(C)cc(C)n1	.	/	.	.
O=C(c1n[nH]c2ccccc12)N1CCN(c2ccc(F)cc2)CC1	.	/	.	.
O=C(O)CN1CCCC1=Nc1ccccc1	.	.	.	.
CCc1nc(Nc2ccc3c(c2)OCCO3)c2oc3ccccc3c2n1	.	86	.	.
CN(C(=S)NC(=O)CCCOc1ccc(Cl)cc1Cl)c1ccccc1	.	.	.	.
Cc1cc(C)n(CC(O)COc2c(C)cccc2C)n1 (centres undefined)	.	.	.	.
O=C1OC(N2CCN(C/C=C/c3ccccc3)CC2)c2ccccc21 (centres undefined)	/	83	.	.
COc1ccc2c(c1)C(SCC(=O)NCCc1ccc(Cl)cc1)CC(C)(C)O2 (centres undefined)	/	.	.	.
COc1ccc(CC2(CO)CCN(Cc3cccc4nccnc34)CC2)cc1	.	.	.	.
Cc1ccc(C)c(N=C2CCCN2Cc2ccccc2)c1C#N	.	.	13	.
Cc1cccc(-n2c3nc(=O)[nH]c(=O)c-3cc3c(C)nn(-c4ccccc4)c32)c1	.	62.5	.	.
O=C(COCc1nc2ccccc2c(=O)[nH]1)NCC1CCCCC1	.	.	15	.
C=CCSc1nc(C)c(CC=C)c(=O)[nH]1	.	.	.	.
COc1ccc(OC)c(Nc2nc(-c3sc(NC(=O)c4ccccc4)nc3C)cs2)c1	.	.	11	.
Cc1cc(C)nc(/N=c2/ssnc2Cl)c1	.	/	12	.
CC(C)C(=O)Nc1ccc2c(c1)nc1n2CCSC1	.	76	.	.
COc1ccc2c(OC)cc(-c3ccccc3)nc2c1	.	100.0	.	/
O=C(Nc1nnc(COc2ccc(Cl)cc2)s1)c1cccs1	?	80	.	.
SMILES	HSV replic up	INS promoter inh	Efa HMGR inh	Ins promoter up
CC(C)c1ccc(N=C2N=C(N)c3ccccc32)cc1	.	/	/	.
CCOC(=O)c1c(NC(=O)CCNCc2ccco2)sc2c1CCC2	.	/	/	.
CSc1ccc(C2CC(=O)Nc3nc(SC)[nH]c(=O)c32)cc1 (centres undefined)	.	.	22	.
O=C(C1=C[C@H](C2CC2)C[C@H](OCCCCO)O1)N1CCN(Cc2ccccc2)CC1	.	/	.	3.72
Cc1cccc(C(=O)O/N=C2/CC3CCC2(C)C3(C)C)c1 (centres undefined)	.	.	11.1	/
COCCn1c(SCC#N)nnc1-c1ccc(OC)cc1	.	.	13	.
O=C1Nc2ccc3sc4ccccc4c3c2C1=O	.	/	/	.
Nc1c(C(=O)NC2CCCC2)sc2nc(-c3cccs3)ccc12	.	.	.	3.9
Cc1onc(-c2c(F)cccc2Cl)c1C(=O)N1CCOC12CCCCC2	.	/	.	.
CCCCCCCCCOC(=O)C(CC(=O)O)N1CCOCC1 (centres undefined)	.	67.9	.	/
COC(=O)c1cc(OC)c(OC)cc1NC(=O)C(C)c1ccc([N+](=O)[O-])cc1 (centres undefined)	.	/	.	.
CCCCOC(=O)CSc1n[nH]c(=O)[nH]c1=O	.	79	.	/
O=C(C/C=N\OCc1ccc([N+](=O)[O-])cc1)Nc1ccc(Br)cc1	.	.	.	/
C=CCn1cnc2c(nnn2-c2cc(C)cc(C)c2)c1=O	.	/	.	.
CC1(C)Cc2c(c(-c3ccccc3)[nH]c(=O)c2C#N)CO1	.	/	.	3.4
Cc1ccc(NS(=O)(=O)c2cc3c4c(cccc4c2)C(=O)NC3=O)cc1C	.	/	/	.
Cc1cccc(NNC(N)=S)c1C	.	/	10	.
CCC(=O)Nc1ccc2c(c1)ncn2-c1ccccc1	.	.	.	5
CCCc1nccn1S(=O)(=O)c1cc(OC)ccc1OC	.	75	.	.
CC(=O)OCC1=C(C(=O)O)N2C(=O)C(NC(=O)c3ccc(F)cc3)C2SC1 (centres undefined)	.	.	11.3	.
COc1ccccc1N1CCN(C(=O)c2n[nH]c3ccccc23)CC1	.	75	.	.
CCOC(=O)N1CCN(C(=O)CSc2ccc(-c3ccccc3)nn2)CC1	.	.	.	/
Cc1ccccc1-c1nnc(-c2ccc(Cl)cc2)o1	.	.	.	3.5
Cc1cc(C)nc(SCCn2c(N3CCOCC3)nc3c2c(=O)[nH]c(=O)n3C)n1	.	/	12	.
C=CCn1cnc2c(nnn2-c2ccc(Cl)cc2)c1=O	.	.	16	.
SMILES	HSV replic up	INS promoter inh	Efa HMGR inh	Ins promoter up
CCOC(=O)C1CCN(c2c(N3CCCC(C(=O)OCC)C3)c(=O)c2=O)CC1 (centres undefined)	.	/	.	/
Cc1ccc(NS(=O)(=O)c2ccc(C(=O)OCC(=O)NCC3CCCO3)cc2)cc1 (centres undefined)	.	/	.	.
CCN(CC)c1ccc(NC(=O)c2nc3nc(C)cc(C(F)F)n3n2)cc1	.	/	.	.
Cc1cc(N2C(=O)c3ccccc3C2=O)n(C)n1	.	/	/	3.8
Cc1ccc(N2C=Nc3ccc(C)c4nc(C)cc2c34)cc1	.	84.6	.	.
CCN(CC)CC(=O)Nc1ccc(/C(C)=N/NC2=NCCN2)cc1	.	.	9.7	.
CS(=O)(=O)Nc1ccc(C(=O)NCCSCc2c(F)cccc2Cl)cc1	.	/	.	.
CCOC(=O)c1ccc(NC(=O)C(C)NS(=O)(=O)c2ccc(OC)cc2)cc1 (centres undefined)	.	.	.	.
CCOC(=O)N1CCN(C(=S)NC2CCCCC2)CC1	.	/	.	/
COc1ccc(C2OCC3(CO2)SC(=O)NC3=O)cc1 (centres undefined)	.	73	.	/
CN(c1ccccc1)S(=O)(=O)c1cccc(NC(=O)COC(=O)C2CCCCC2)c1	.	/	/	.
Cc1ccc(-c2nc(NCC3CCCO3)sc2C)cc1 (centres undefined)	.	.	12.1	.
C=C(C)C1CC=C(C)/C(=N\NC(=O)CCC(=O)Nc2ccc(C)c(C)c2)C1 (centres undefined)	.	/	/	.
